# Laboratory results as given in PubChem BioAssay AID1159580 (chemical genetic matrix, 2015).
# In all, about 5,500 compounds went through this assay and about 2,000 (36%) were called active. About 18% were inconclusive and are not listed. Some of the results follow. Unmarked numbers belong to inactive results. Rule as the data show it: active = normalized growth mostly below about 0.91 (no sharp cut-off); inconclusive = no clear call, values can overlap the other calls; inactive = mostly above about 0.92.
# Experiment: chemical genetic growth profiling, strain panel (AID 1159580);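 also: tested at 20 µM; growth read once vehicle control cultures reached saturation at 30 °C; 1 = growth at the plate median or of vehicle wells; lower values mean less growth of the strain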
# Conditions: S. cerevisiae deletion strains, growth OD
# [1] = locus YHR030C, strain SLT2, active compounds read low
# [2] = locus YHR079C, strain IRE1, active compounds read low
# [3] = locus YJL095W, strain BCK1, active compounds read low
# [4] = locus YJR066W, strain TOR1, active compounds read low
# [5] = locus YLR113W, strain HOG1, active compounds read low
# [6] = locus YNL183C, strain NPR1, active compounds read low
# [7] = locus YOR231W, strain MKK1, active compounds read low
# [8] = locus YPL256C, strain CLN2, active compounds read low
# [9] = locus YDL101C, strain DUN1, active compounds read low
# [10] = locus YAR019C, strain CDC15, active compounds read low
# [11] = locus YBL105C, strain PKC1, active compounds read low
# [12] = locus YBR135W, strain CKS1, active compounds read low
# [13] = locus YBR136W, strain MEC1, active compounds read low
# [14] = locus YBR160W, strain CDC28, active compounds read low
# [15] = locus YDL017W, strain CDC7, active compounds read low
# [16] = locus YDL028C, strain MPS1, active compounds read low
# [17] = locus YDL108W, strain KIN28, active compounds read low
# [18] = locus YDL132W, strain cdc53, active compounds read low
# [19] = locus YDL214C, strain PRR2, active compounds read low
# [20] = locus YDR052C, strain DBF4, active compounds read low
# [21] = locus YDR054C, strain cdc34, active compounds read low
# [22] = locus YDR226W, strain ADK1, active compounds read low
# [23] = locus YDR477W, strain SNF1, active compounds read low
# [24] = locus YER123W, strain YCK3, active compounds read low
# [25] = locus YER133W, strain GLC7, active compounds read low
# [26] = locus YFL009W, strain cdc4, active compounds read low
# [27] = locus YFL029C, strain CAK1, active compounds read low
# [28] = locus YFR003C, strain YPI1, active compounds read low
# [29] = locus YFR019W, strain FAB1, active compounds read low
# [30] = locus YFR028C, strain CDC14, active compounds read low
# [31] = locus YGR040W, strain KSS1, active compounds read low
# [32] = locus YGR052W, strain FMP48, active compounds read low
# [33] = locus YGR092W, strain DBF2, active compounds read low
# [34] = locus YHR082C, strain KSP1, active compounds read low
# [35] = locus YHR205W, strain SCH9, active compounds read low
# [36] = locus YIL147C, strain SLN1, active compounds read low
# [37] = locus YJL128C, strain PBS2, active compounds read low
# [38] = locus YJL157C, strain FAR1, active compounds read low
# [39] = locus YJR016C, strain ILV3, active compounds read low
# [40] = locus YJR066W, strain TOR1 (second series), active compounds read low
# [41] = locus YKL048C, strain ELM1, active compounds read low
# [42] = locus YKL067W, strain YNK1, active compounds read low
# [43] = locus YKL101W, strain HSL1, active compounds read low
# [44] = locus YKL193C, strain SDS22, active compounds read low
# [45] = locus YKL203C, strain TOR2, active compounds read low
# [46] = locus YLR133W, strain CKI1, active compounds read low
# [47] = locus YLR403W, strain SFP1, active compounds read low
# [48] = locus YML070W, strain DAK1, active compounds read low
# [49] = locus YMR001C, strain CDC5, active compounds read low
# [50] = locus YMR205C, strain PFK2 (second series), active compounds read low
# [51] = locus YMR277W, strain FCP1, active compounds read low
# [52] = locus YNL006W, strain LST8, active compounds read low
# [53] = locus YNL020C, strain ARK1, active compounds read low
# [54] = locus YNL161W, strain CBK1, active compounds read low
# [55] = locus YNL207W, strain RIO2, active compounds read low
# [56] = locus YNL222W, strain SSU72, active compounds read low
# [57] = locus YNL307C, strain MCK1 (second series), active compounds read low
# [58] = locus YOL078W, strain AVO1, active compounds read low
# [59] = locus YOL136C, strain PFK27, active compounds read low
# [60] = locus YOR061W, strain CKA2, active compounds read low
# [61] = locus YOR119C, strain RIO1, active compounds read low
# [62] = locus YOR329C, strain SCD5, active compounds read low
# [63] = locus YPL031C, strain PHO85, active compounds read low
# [64] = locus YPL153C, strain RAD53, active compounds read low
# [65] = locus YPL204W, strain HRR25, active compounds read low
# [66] = locus YPL209C, strain IPL1, active compounds read low
# [67] = locus YPR025C, strain CCL1, active compounds read low
# [68] = locus YPR106W, strain ISR1, active compounds read low
# [69] = locus YPR111W, strain DBF20, active compounds read low
# [70] = strain NNK1, active compounds read low
# [71] = strain TSCII, active compounds read low
structure (smiles),measurement,setting,value
C[n+]1ccccc1/C=N\O,normalized growth,[1],0.981
same,normalized growth,[2],0.987
same,normalized growth,[3],0.996
same,normalized growth,[4],0.932
same,normalized growth,[5],0.997
same,normalized growth,[6],0.934
same,normalized growth,[7],1
same,normalized growth,[8],0.974
CN1C(=O)CN=C(c2ccccc2)c2ccccc21,normalized growth,"locus YAL013W, strain DEP1, active compounds read low",1.01
same,normalized growth,"locus YBR229C, strain ROT2, active compounds read low",0.997
same,normalized growth,"locus YCL061C, strain MRC1, active compounds read low",0.999
same,normalized growth,[9],0.995
same,normalized growth,"locus YDR150W, strain NUM1, active compounds read low",0.86
same,normalized growth,"locus YEL061C, strain CIN8, active compounds read low",1
same,normalized growth,"locus YGR078C, strain PAC10, active compounds read low",1
same,normalized growth,[1],1.03
same,normalized growth,"locus YHR087W, strain rtc3, active compounds read low",0.995
same,normalized growth,"locus YJR043C, strain POL32, active compounds read low",1.01
same,normalized growth,"locus YJR075W, strain HOC1, active compounds read low",0.994
same,normalized growth,"locus YKL190W, strain CNB1, active compounds read low",1
same,normalized growth,"locus YLR039C, strain RIC1, active compounds read low",1.02
same,normalized growth,"locus YLR058C, strain SHM2 (second series), active compounds read low",1.01
same,normalized growth,"locus YLR085C, strain ARP6, active compounds read low",1.02
same,normalized growth,"locus YLR262C, strain YPT6, active compounds read low",1.01
same,normalized growth,"locus YML094W, strain GIM5, active compounds read low",1
same,normalized growth,"locus YMR219W, strain ESC1, active compounds read low",1
same,normalized growth,"locus YMR263W, strain SAP30, active compounds read low",0.981
same,normalized growth,"locus YMR307W, strain GAS1, active compounds read low",1.02
same,normalized growth,"locus YNL153C, strain GIM3, active compounds read low",1
same,normalized growth,"locus YNL298W, strain CLA4 (second series), active compounds read low",1.01
same,normalized growth,"locus YNL322C, strain KRE1, active compounds read low",0.991
same,normalized growth,"locus YNR030W, strain Alg12, active compounds read low",1.02
same,normalized growth,"locus YPL055C, strain LGE1, active compounds read low",0.854
same,normalized growth,"locus YPL241C, strain CIN2, active compounds read low",1.05
same,normalized growth,"locus YPR135W, strain CTF4, active compounds read low",0.979
Cc1cc(SCc2[nH]nc3oc(=O)cc(C)c23)c(Cl)cc1Cl,normalized growth,[10],0.979
same,normalized growth,[11],0.993
same,normalized growth,[12],0.984
same,normalized growth,[13],0.987
same,normalized growth,[14],0.986
same,normalized growth,[15],0.988
same,normalized growth,[16],0.991
same,normalized growth,[9],0.989
same,normalized growth,[17],0.98
same,normalized growth,[18],0.987
same,normalized growth,[19],1.01
same,normalized growth,[20],0.981
same,normalized growth,[21],0.983
same,normalized growth,[22],0.972
same,normalized growth,[23],1.01
same,normalized growth,[24],0.993
same,normalized growth,[25],1.03
same,normalized growth,[26],0.984
same,normalized growth,[27],0.979
same,normalized growth,[28],0.994
same,normalized growth,[29],0.995
same,normalized growth,[30],0.99
same,normalized growth,[31],1.01
same,normalized growth,[32],1.03
same,normalized growth,[33],0.973
same,normalized growth,[1],1.1
same,normalized growth,[2],0.992
same,normalized growth,[34],1.13
same,normalized growth,[35],0.968
same,normalized growth,[36],0.979
same,normalized growth,[3],0.947
same,normalized growth,[37],0.933
same,normalized growth,[38],1
same,normalized growth,[39],0.994
same,normalized growth,[40],0.983
same,normalized growth,[4],1.05
same,normalized growth,[41],0.993
same,normalized growth,[42],1.01
same,normalized growth,[43],1.01
same,normalized growth,[44],0.982
same,normalized growth,[45],1.04
same,normalized growth,[5],1
same,normalized growth,[46],0.998
same,normalized growth,[47],0.996
same,normalized growth,[48],1.02
same,normalized growth,[49],0.99
same,normalized growth,[50],1.03
same,normalized growth,[51],0.981
same,normalized growth,[52],0.984
same,normalized growth,[53],0.981
same,normalized growth,[54],1.01
same,normalized growth,[6],1.05
same,normalized growth,[55],0.986
same,normalized growth,[56],0.979
same,normalized growth,[57],0.994
same,normalized growth,[58],0.998
same,normalized growth,[59],1.01
same,normalized growth,[60],0.973
same,normalized growth,[61],1.08
same,normalized growth,[7],0.985
same,normalized growth,[62],0.989
same,normalized growth,[63],0.988
same,normalized growth,[64],0.987
same,normalized growth,[65],0.97
same,normalized growth,[66],0.991
same,normalized growth,[8],1.08
same,normalized growth,[67],0.99
same,normalized growth,[68],1
same,normalized growth,[69],0.974
same,normalized growth,[70],0.985
same,normalized growth,[71],0.98
O=C(Oc1cc(Cl)c(Cl)cc1Cl)C1c2ccccc2Oc2ccccc21,normalized growth,[10],0.953
same,normalized growth,[11],0.943
same,normalized growth,[12],0.944
same,normalized growth,[13],0.937
same,normalized growth,[14],0.94
same,normalized growth,[15],0.937
same,normalized growth,[16],0.943
same,normalized growth,[9],0.945
same,normalized growth,[17],0.941
same,normalized growth,[18],0.934
same,normalized growth,[19],0.95
same,normalized growth,[20],0.96
same,normalized growth,[21],0.927
same,normalized growth,[22],0.963
same,normalized growth,[23],0.912
same,normalized growth,[24],0.961
same,normalized growth,[25],0.982
same,normalized growth,[26],0.933
same,normalized growth,[27],0.95
same,normalized growth,[28],0.941
same,normalized growth,[29],0.996
same,normalized growth,[30],0.949
same,normalized growth,[31],0.907
same,normalized growth,[32],0.924
same,normalized growth,[33],0.655
same,normalized growth,[1],0.75 (active)
same,normalized growth,[2],0.829
same,normalized growth,[34],0.976
same,normalized growth,[35],0.924
same,normalized growth,[36],0.936
same,normalized growth,[3],0.862
same,normalized growth,[37],0.887
same,normalized growth,[38],0.979
same,normalized growth,[39],0.945
same,normalized growth,[40],0.865
same,normalized growth,[4],0.93
same,normalized growth,[41],0.883
same,normalized growth,[42],0.951
same,normalized growth,[43],0.9
same,normalized growth,[44],0.958
same,normalized growth,[45],0.958
same,normalized growth,[5],0.758 (active)
same,normalized growth,[46],0.981
same,normalized growth,[47],0.957
same,normalized growth,[48],0.962
same,normalized growth,[49],0.951
same,normalized growth,[50],0.971
same,normalized growth,[51],0.96
same,normalized growth,[52],0.945
same,normalized growth,[53],0.986
same,normalized growth,[54],0.94
same,normalized growth,[6],0.884
same,normalized growth,[55],0.925
same,normalized growth,[56],0.942
same,normalized growth,[57],0.9
same,normalized growth,[58],0.959
same,normalized growth,[59],0.976
same,normalized growth,[60],0.995
same,normalized growth,[61],0.988
same,normalized growth,[7],0.856
same,normalized growth,[62],0.943
same,normalized growth,[63],0.903
same,normalized growth,[64],0.904
same,normalized growth,[65],0.867
same,normalized growth,[66],0.938
same,normalized growth,[8],0.821 (active)
same,normalized growth,[67],0.939
same,normalized growth,[68],0.931
same,normalized growth,[69],0.901
same,normalized growth,[70],0.927
same,normalized growth,[71],0.944
